# Assay outcomes (PubChem)
# HT1080NT lethal: qHTS for induction of synthetic lethality in tumor cells producing 2HG: qHTS for the HT-1080-NT fibrosarcoma cell line | HT-1080-NT fibrosarcoma viability, CellTiter-Glo ATP luminescence, 48 h | Potency, µM (titrated, usually from 46.1 µM), without a hit: top-dose activity, negative = less viability, hits mostly cytotoxic | 360,000 tested, 1.6% active;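 further: NT is the 2HG producing partner of a matched IDH1 knockdown line; potency means the concentration at half of the fitted maximal effect; 0% = DMSO-treated cells and -100% = media-only wells without cells; nearly all actives have a fitted effect of over 55% in size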
#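 Fibrosarcoma NT cells, 750 per well in 5% FBS RPMI, were exposed to compound for 48 hours. Viability: CellTiter-Glo luminescence.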
# DT40 TDP1 CPT: qHTS for Inhibitors of human tyrosyl-DNA phosphodiesterase 1 (TDP1): qHTS in cells in presence of CPT | chicken DT40 Tdp1-/-;hTDP1 cells + 20 nM CPT, ATP luminescence, 48 h | Potency, µM (top dose mostly 46.2 µM), for inactives: at the highest dose activity change, negative = growth inhibition, usual class: inhibitors | AID 686979, 2013 | 420,000 tested, 12% active; further: potency means the concentration at half of the fitted maximal effect; nearly all actives have a fitted effect of over 55% in size
#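 Chicken DT40 Tdp1-/- cells complemented with human TDP1, 400 cells/well, exposed to compounds plus 20 nM camptothecin for at least 48 h at 37 C; viability read as ATP content by CellTiter-Glo luminescence.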
# IL-1B inflam inh: qHTS for Inhibitors of Inflammasome Signaling: IL-1-beta AlphaLISA Primary Screen; 360,000 tested, 4.7% active; AID 743279, 2014; activity change, % at 57.5 µM; THP-1 LPS/ATP IL-1B secretion, AlphaLISA, 16 h; hits give low values; in the data active means activity change below about -50%; inconclusive means mostly about -30% to -49%
#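 Secreted IL-1B measured by AlphaLISA bead assay after 16 h compound exposure of THP-1 cells; compounds (final up to 57.5 uM) added 1 h before LPS (250 ng/mL) and ATP (1.25 mM) stimulation; lower signal means less secretion.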
# HT1080 IDH1KD tx: qHTS for induction of synthetic lethality in tumor cells producing 2HG: qHTS for the HT-1080-IDH1KD cell line; HT-1080 IDH1 knockdown viability, ATP luminescence, 48 h; Potency, µM (top dose mostly 46.1 µM), inactives show at the top dose activity, negative = toxicity, usual class: cytotoxic; 360,000 tested, 2% active;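 further: potency means the concentration at half of the fitted maximal effect; 0% = DMSO wells and -100% = cell-free medium wells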
#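 Cytotoxicity counter-line: IDH1KD HT-1080, 48 h, CellTiter-Glo. Curves classed by r2, magnitude and activity.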
# TDP1 cell noCPT: qHTS for Inhibitors of human tyrosyl-DNA phosphodiesterase 1 (TDP1): qHTS in cells in absence of CPT; Potency, µM (top dose mostly 46.2 µM), inactives show top-dose activity change, negative = growth inhibition, hits mostly inhibitors; DT40 Tdp1-/- hTDP1 cells, no CPT, ATP luminescence, 48 h; 420,000 tested, 15% active; further: potency means the concentration at half of the fitted maximal effect; nearly all actives have a fitted effect of over 55% in size
#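 Cells were dispensed at 400 per well, compounds added by pin tool, plates incubated ≥48 hr at 37 °C, then CellTiter-Glo added for 30 min at room temperature before luminescence reading. Line: DT40 Tdp1-/- complemented with hTDP1; camptothecin omitted.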
# An asterisk follows results filed as active; ? = inconclusive; . = no result given; [ ] = dose if it differs, or a comment. A selection: hits, their analogues and other compounds. The true share with any hit is near 19%. Unless noted, the call rests on the fitted dose curve; in most records, active means well fitted curve in the direction sought with a large enough effect; inconclusive means small, poorly fitted or top-dose-only effect, or another doubt; inactive means no such curve, though single readings can be large; an effect the other way counts as inactive or inconclusive. Unless noted, on the % scale 0 is the no-effect control and ±100 the full control effect.
SMILES,HT1080NT lethal,DT40 TDP1 CPT,IL-1B inflam inh,HT1080 IDH1KD tx,TDP1 cell noCPT
CC1CN(C(=O)c2cccc(S(=O)(=O)N3CCN(c4ccccc4)CC3)c2)CC(C)O1 (centres undefined),9%,15µM*,40,2%,?
O=C(C[C@H]1C/C=C\CC[C@H](Cc2ccc(F)cc2)C(=O)OC[C@H]2CCCN2C1=O)N[C@H](CO)Cc1ccccc1,2%,23µM*,-3,8%,21µM*
COc1ccc(C)cc1NC(=O)c1nnn(-c2c(C)cccc2C)c1C,.,?,.,.,16µM*
CN1OC[C@@H]2CN(Cc3cc(Cl)cc(Cl)c3)[C@H](c3cccc(Br)c3)C[C@@H]21,-18%,?,-27,?,21µM*
O=C(C1CCC(CNS(=O)(=O)c2ccc(Br)s2)CC1)N1CCN(c2ccccc2)CC1 (centres undefined),.,4.6µM*,.,.,?
CN1/C(=C\C=N\O)C(C)(C)c2ccccc21,7%,-29%,22,20%,-25%
O=[N+]([O-])c1ccc(/C=N/N2CCCCC2)cc1,13%,?,-19,-2%,?
C/C(=N\Nc1ccc(C(=O)O)cc1)c1ccc2c(c1)Nc1ccccc1S2,-19%,?,0,?,?
COc1ccc(-c2cc(=O)oc3cc(OCC(C)=O)ccc23)cc1,1%,-24%,-1,1%,-24%
COCCNC(=O)C1(C)CCCN(Cc2cc(-c3ccccc3)n(C)n2)C1 (centres undefined),5%,?,17,1%,?
COc1ccc(-c2nnc(SCc3ccccn3)n2C)cc1,-3%,29µM*,11,21%,?
O=C(CCNC(=O)N1CCn2c1nc1ccccc12)NCc1ccccc1Cl,0%,-12%,?,0%,-9%
COc1ccccc1NS(=O)(=O)c1ccc2oc(SC(C)C(=O)N3CCNC3=O)nc2c1 (centres undefined),-7%,15µM*,?,-18%,?
Cc1cc(F)ccc1NCc1ccccc1-c1nnc(-c2ccccc2Cl)o1,.,?,.,.,21µM*
CNc1ncnc2c1ncn2[C@H]1CN(Cc2ccccc2)C[C@@H](CO)O1,?,?,41,?,-10%
CCOC(=O)[C@]12CCCC=C1N(CCC1=CCCCC1)C(=O)[C@H](CC(=O)NCCCN1CCCC1=O)C2,-6%,?,7,-5%,?
Cc1ccc(-n2c(-c3ccccc3)n[nH]c2=S)cc1,15%,-1%,26,11%,-13%
C=CCNC(=O)COc1ccc(Oc2ccccc2)cc1,-26%,15µM*,-28,-4%,26µM*
COc1cc2c(cc1OC)C(c1cccs1)N(C(=O)c1ccc(S(=O)(=O)N(C)C)cc1)CC2 (centres undefined),-3%,?,?,-5%,?
CS(=O)(=O)N1CCC2(CC1)CN(c1ncccn1)C2,.,4%,.,.,-9%
COc1cccc(C(=O)/C=C/c2ccc(N3CCCCC3)c([N+](=O)[O-])c2)c1,?,18µM*,-96*,?,?
CCOc1ccc(Nc2oc(-c3ccc(Cl)cc3)nc2C#N)cc1,-28%,?,-9,?,4.1µM*
O=S(=O)(Nc1cccc(-c2nc3cccnc3s2)c1)c1cccs1,13%,-18%,43,0%,?
CN1CCN(c2ncc3nc(-c4cccs4)c(=O)n(Cc4ccc(F)cc4)c3n2)CC1,.,13µM*,.,.,?
O=C(COC(=O)CSc1ccc([N+](=O)[O-])cc1)NCCC1=CCCCC1,4%,-4%,3,-7%,9%
SMILES,HT1080NT lethal,DT40 TDP1 CPT,IL-1B inflam inh,HT1080 IDH1KD tx,TDP1 cell noCPT
CC(C)OC(=O)C(C(=O)C(F)(F)F)c1cc(NS(=O)(=O)c2ccc3c4c(cccc24)C(=O)N3)ccc1O (centres undefined),.,12µM*,.,.,?
COc1ccc(-n2nnnc2SCC(=O)Nc2cccc(C)n2)cc1OC,1%,-4%,0,3%,-20%
CCc1ccccc1NC(=O)CCCN1C(=O)CCn2nc(-c3cn(C)c4ccccc34)cc21,.,-25%,.,.,-23%
COc1ccc(OC)c(NC(=O)c2cc(-c3cc(Cl)ccc3O)n[nH]2)c1,-27%,18µM*,?,?,12µM*
COc1ccc(C2(CNC(=O)c3cc([N+](=O)[O-])cc([N+](=O)[O-])c3)CCCC2)cc1OC,-14%,21µM*,23,-3%,16µM*
CC(=O)Nc1nc(COc2ccccc2)cs1,11%,-10%,-5,18%,-19%
Cc1ccccc1N1C(S)=C(C#N)C(=O)NC12CCCCC2,5%,-6%,8,-1%,-19%
CCN(CC)S(=O)(=O)c1ccc(NN)nc1,-18%,21µM*,86,?,?
Cn1c(CCNC(=O)C2CC23CCN(C(=O)C2=CCCC2)CC3)nc2ccccc21 (centres undefined),.,9%[9.04 µM],.,.,-22%
COc1ccc(-c2cc(=O)oc3c(C)c(O)ccc23)cc1,-5%,7.3µM*,24,3%,3.3µM*
CCN(CC)C(=O)Cn1cc(SCC(=O)NC2CCCC2)c2ccccc21,12%,15%,-7,30%,-11%
CC(=O)c1c(N2CCN(C)CC2)[nH]c(-c2ccccc2)nc1=S,-30%,?,?,?,16µM*
O=c1cc(Cc2nnc(SCc3ccccc3)n2-c2ccc(Cl)cc2)[nH]c(=O)[nH]1,0%,-3%,7,2%,29%
CC(NC(=O)C12CC3CC(CC(C3)C1)C2)c1ccc(F)cc1 (centres undefined),-1%,-22%,-4,-2%,?
O=C(/C=C/c1ccco1)N(Cc1ccc(Cl)cc1)C1CCS(=O)(=O)C1 (centres undefined),-4%,?,-6,-1%,?
CC(C)(C)c1ccc2cc(F)cc(F)c2n1,?,-12%,25,16%,-9%
Cc1nn(C(C)C(=O)NC2CCCCC2)c(=O)c2nn(-c3ccccc3)c(C)c12 (centres undefined),-3%,-13%,11,6%,-32%
COc1ccc(OC)c(-c2csc(NC(=O)CSCc3c(C)noc3C)n2)c1,-21%,?,-5,-20%,?
O=C(O/N=C1\C(=O)N(c2ccccc2)c2ccccc21)C1CC1,-18%,?,-8,-21%,-19%
Cc1ccc(C(=O)Nc2nnc(S(=O)(=O)N3c4ccccc4CC3C)s2)cc1 (centres undefined),.,?,.,.,23µM*
